Compound activity deposited in PubChem by Broad Institute.
In the library only some 6.8% were active in any assay of this set; here they are far more common.
C diff HTS – C. difficile growth inhibition; Clostridium difficile clinical isolate growth, OD600, 24 h; stronger effect = lower value; growth activity, negative = inhibition, % at 16 µg/mL (by protocol); 86,000 tested, 0.25% active; AID 1259249;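 active = mean growth activity at or below -80% and every replicate also at or below -80%; inconclusive = mean at or below -80% but some replicate above -80%; inactive = mean growth activity above -80%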;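 note: 0% = DMSO wells and -100% = levofloxacin 16 µg/mL wells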
Pf Dd2 growth – inhibitors of Plasmodium falciparum Dd2 growth; P. falciparum Dd2 growth, SYBR Green, 72 h; stronger effect = lower value; activity change, % at 10 µM; 94,000 tested, 2.3% active; in the data active = activity change below about -80%; inconclusive = no clear call, values can overlap the other calls
T cruzi growth-1 – T. cruzi proliferation inhibition; 77,000 tested, 5.9% active; T. cruzi beta-gal in NIH3T3, GalScreen luminescence, 90 h; inhibition, % at 8.34 µM;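 active = mean inhibition above about 93%, with at least 55% of replicates each passing it, limit read from the data, passing the limit was not always enough; inconclusive = only one of those two conditions holds; inactive = neither condition holds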
T cruzi growth-2 – blocks T. cruzi growth in NIH3T3 host cells. shares compounds with T cruzi growth-1. T. cruzi beta-gal in NIH3T3, GalScreen luminescence, 90 h. inhibition, % at 8.35 µM. 5,600 tested, 72% active;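 active = mean replicate inhibition above about 95% and at least 55% of replicates individually reaching it, limit read from the data; inconclusive = only one of the two criteria is met; inactive = neither criterion is met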
T cruzi growth-3 – blocks T. cruzi growth in NIH3T3 host cells | 5,600 tested, 21% active | inhibition, % at 2.09 µM | T. cruzi beta-gal in NIH3T3, GalScreen luminescence, 90 h | AID 651740 | shares compounds with T cruzi growth-1;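 active = mean inhibition above about 95%, with at least 55% of replicates also reaching it, limit read from the data; inconclusive = meets just one of the two conditions; inactive = meets neither condition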;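 note: plate controls were neutral control median for no effect and positive control median for full effect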
NIH3T3 tox – cytotoxicity in mouse NIH/3T3 fibroblasts | shares compounds with T cruzi growth-1 | NIH/3T3 viability, CellTiter-Glo ATP luminescence, 90 h | cytotoxicity (signal decrease), % at 8.35 µM | 5,600 tested, 14% active | AID 651742;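 active = mean signal decrease across replicates above about 35% based on untreated-well scatter, with enough replicates individually passing, limit read from the data; inconclusive = no rule stated though some were filed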;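 note: 0% = median of neutral control wells and 100% = median of positive control wells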
NIH3T3 tox 2 – cytotoxicity in mouse NIH/3T3 fibroblasts | shares compounds with T cruzi growth-1 | NIH/3T3 viability, CellTiter-Glo ATP luminescence, 90 h | inhibition, % at 24.9 µM | 5,600 tested, 56% active;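 active = mean loss of cell viability signal at or above a set limit, and enough replicates individually reaching it; inconclusive = meets only the mean limit or only the replicate share; inactive = meets neither condition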;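 note: 0% = median of neutral control wells and 100% = median of positive control wells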
The depositor's hits bear a star; ? = inconclusive; . = not tested or not shown; + = active, no number.

SMILES	C diff HTS	Pf Dd2 growth	T cruzi growth-1	T cruzi growth-2	T cruzi growth-3	NIH3T3 tox	NIH3T3 tox 2
N#C[C@H]1[C@@H](c2ccc(C#CC3CCCC3)cc2)[C@H](CO)N1S(=O)(=O)c1ccccc1	-1	-46	88	.	.	.	.
COc1ccc(S(=O)(=O)Nc2ccc3c(c2)C(=O)N([C@H](C)CO)C[C@H](C)[C@@H](CN(C)CC2CCCCC2)OCCCC[C@H](C)O3)cc1	-4	-30	?	104*	67	19	82*
C[C@H](CO)N1C[C@H](C)[C@@H](CN(C)Cc2ccncc2)Oc2ccc(NC(=O)CCCN(C)C)cc2CC1=O	1	33	-38	.	.	.	.
CC(C)NC(=O)Nc1ccc2c(c1)C(=O)N([C@@H](C)CO)C[C@@H](C)[C@@H](CN(C)C(=O)Cc1ccccc1)OCCCC[C@@H](C)O2	-2	-47	0	.	.	.	.
COc1ccc(C#Cc2ccc3c(c2)[C@@H]2[C@@H](CCN2C(=O)c2ccccc2F)[C@@H](CO)N3C)cc1	47	-41	89	.	.	.	.
Cc1ccc(-c2ccc3c(c2)O[C@@H](CN(C)Cc2ccccc2)[C@H](C)CN([C@@H](C)CO)S3(=O)=O)cc1	17	-54	116*	99*	104*	37*	104*
Cc1cccc(S(=O)(=O)N2CCCCN3[C@H](C2)[C@H](c2ccc(C#CC(C)C)cc2)[C@@H]3CO)c1	-4	-48	92	.	.	.	.
C[C@H]1CN([C@@H](C)CO)C(=O)c2cccc(NC(=O)c3ccncc3)c2O[C@@H]1CN(C)Cc1ccc(-c2ccccc2)cc1	-38	-44	?	85	89	17	47*
CC(C)NC(=O)Nc1ccc2c(c1)C(=O)N([C@H](C)CO)C[C@H](C)[C@H](CN(C)S(=O)(=O)c1ccc(F)cc1)OCCCC[C@H](C)O2	-11	.	-59	.	.	.	.
Cc1cccc(S(=O)(=O)N2CCCCN3[C@H](C2)[C@H](c2ccc(-c4ccccc4)cc2)[C@@H]3CO)c1	1	-50	93	.	.	.	.
C[C@H]1CN([C@@H](C)CO)C(=O)c2cc(NS(=O)(=O)c3cccs3)ccc2O[C@H]1CN(C)Cc1ccc(C(=O)Nc2ccccc2N)cc1	5	-49	.	.	.	.	.
COc1ccc(NC(=O)N(C)C[C@H]2OCCCC[C@H](C)Oc3ccc(NC(=O)Nc4ccc5c(c4)OCO5)cc3C(=O)N([C@H](C)CO)C[C@@H]2C)cc1	5	0	42	.	.	.	.
CN(C)CC#Cc1cccc(-c2nc(C(=O)N3CCN(Cc4ccccc4)CC3)cc3c2[C@@H](CCO)N(S(=O)C(C)(C)C)C3)c1 (stereo partly specified)	5	-3	.	.	.	.	.
CCC(=O)N(C)C[C@@H]1Oc2cc(-c3ccc(C#N)cc3)ccc2S(=O)(=O)N([C@H](C)CO)C[C@H]1C	-7	-7	48	.	.	.	.
C[C@H]1CN([C@@H](C)CO)S(=O)(=O)c2ccc(C#CCN(C)C)cc2O[C@@H]1CN(C)Cc1ccc2c(c1)OCO2	4	-37	107*	107*	88	29	106*
Cc1ccc(S(=O)(=O)N(C)C[C@@H]2Oc3c(NC(=O)c4cnccn4)cccc3C(=O)N([C@@H](C)CO)C[C@@H]2C)cc1	7	-18	56	.	.	.	.
C[C@@H]1CCCCO[C@@H](CN(C)C(=O)Nc2ccc(C(F)(F)F)cc2)[C@H](C)CN([C@H](C)CO)C(=O)c2cc(NC(=O)Nc3cccc4ccccc34)ccc2O1	-13	-79	100*	107*	102*	-6	5
COc1ccc(C#Cc2ccc3c(c2)[C@@H]2[C@@H](CCN2C(=O)c2ccccc2F)[C@H](CO)N3C)cc1	.	-55	?	111*	?	33	54*
CC(=O)N1CCCCN2[C@H](CO)[C@@H](c3ccc(-c4ccc(F)cc4)cc3)[C@H]2C1	-14	22	-8	.	.	.	.
COc1ccccc1C#Cc1ccc([C@@H]2[C@H](C#N)N(C(=O)C3CC3)[C@H]2CO)cc1	6	-35	88	.	.	.	.
COc1cccc(-c2cnc3c(c2)C(=O)N([C@H](C)CO)C[C@H](C)[C@H](CN(C)Cc2ccccc2)O3)c1	4	-1	16	.	.	.	.
CC(C)CC#Cc1ccc2c(c1)O[C@@H](CN(C)S(=O)(=O)c1ccc(F)cc1)[C@@H](C)CN([C@@H](C)CO)S2(=O)=O	6	-53	.	.	.	.	.
C[C@@H]1CN([C@H](C)CO)C(=O)c2cc(N(C)C)ccc2O[C@@H](C)CCCCO[C@@H]1CN(C)Cc1ccc2c(c1)OCO2	2	-18	102*	23	18	2	11
O=C(c1ccc(F)cc1)N1CC[C@@H]2[C@H](CO)Nc3ccc(-c4ccccc4F)cc3[C@@H]21	6	-3	?	98*	95	6	85*
C[C@@H]1CN([C@H](C)CO)C(=O)c2cc(NC(=O)CCC(F)(F)F)ccc2O[C@@H](C)CCCCO[C@@H]1CN(C)C(=O)C1CCCCC1	0	-59	36	.	.	.	.
SMILES	C diff HTS	Pf Dd2 growth	T cruzi growth-1	T cruzi growth-2	T cruzi growth-3	NIH3T3 tox	NIH3T3 tox 2
C[C@H](O)C#Cc1ccc2c(c1)O[C@H](CN(C)Cc1ccncc1)[C@H](C)CN([C@@H](C)CO)S2(=O)=O	2	-15	68	.	.	.	.
COc1ccc(C#Cc2ccc([C@@H]3[C@H]4CN(C(=O)Nc5cccc(F)c5)CCCCN4[C@H]3CO)cc2)cc1	53	-51	68	.	.	.	.
CN(C)C(=O)c1cccc(-c2ccc([C@H]3[C@@H](CO)N4CCCCN(C(=O)C5CCCC5)C[C@@H]34)cc2)c1	-4	-5	102*	103*	98*	-23	-26
CCc1cnc(N2[C@H](C#N)[C@H](c3ccc(C4=CCCC4)cc3)[C@H]2CO)s1	-7	-12	85	.	.	.	.
N#C[C@H]1[C@H](c2ccc(C#CC3CCCCC3)cc2)[C@H](CO)N1C(=O)Nc1ccc(F)cc1	53	-26	.	.	.	.	.
O=C(c1ccc(F)cc1)N1CC[C@H]2[C@H](CO)Nc3ccc(-c4ccccc4F)cc3[C@H]21	19	-30	55	.	.	.	.
COC(=O)C[C@H]1CC[C@H]2[C@H](COc3ccc(NC(=O)Nc4ccc(Cl)cc4)cc3C(=O)N2C)O1	10	8	110*	103*	114*	34	33*
C[C@H](CO)N1C[C@H](C)[C@@H](CN(C)Cc2cccnc2)Oc2cc(-c3ccncc3)ccc2S1(=O)=O	6	-31	82	.	.	.	.
Cc1ccc(S(=O)(=O)N2CC[C@@H]3[C@H]2c2cc(-c4cccc(C#N)c4)ccc2N(C)[C@H]3CO)cc1	9	9	?	104*	100*	44*	42*
COc1ccc(S(=O)(=O)N(C)C[C@H]2OCCCC[C@@H](C)Oc3ccc(NC(=O)Nc4ccc(F)cc4)cc3C(=O)N([C@H](C)CO)C[C@H]2C)cc1	8	-80	?	.	.	.	.
COc1ccc2c3c(n(C)c2c1)[C@H](CO)N(C(=O)c1ccc(F)cc1)CC31CN(C(=O)Nc2ccc(F)cc2)C1	10	-76	.	.	.	.	.
